CRFBP-R2 block – antagonists of CRF-BP/CRF-R2 complex, primary screen, cell-based, HEK293, calcium dye fluorescence, uHTS; CRF-induced calcium fluorescence; inhibition, % at 11.8 µM; 350,000 compounds, 0.59% hits;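 active = inhibition of the ligand-induced calcium signal above about 50% at the single tested concentration, limit read from the data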
ANO1 activ – TMEM16A chloride channel activators or potentiators, primary screen, cell-based, HTS; Anoctamin-1 (Mus musculus), Q8BHY3; HEK293 TMEM16A/YFP-H148Q/I152L, iodide quench fluorescence; active compounds read low; AID 623877, 2012; 340,000 compounds, 0.3% hits; B-score at 10 µM;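 active = fluorescence-ratio B-score plate-corrected deviation score at least 3 library SD below zero, with starting fluorescence score within 5 deviations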;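 also: channel opened by trigger with iodide after compound preincubation; score built on the fluorescence ratio of max minus min over baseline; more negative score means more quench and so TMEM16A activation or potentiation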
Target sequence (Q8BHY3 whole entry, looked up): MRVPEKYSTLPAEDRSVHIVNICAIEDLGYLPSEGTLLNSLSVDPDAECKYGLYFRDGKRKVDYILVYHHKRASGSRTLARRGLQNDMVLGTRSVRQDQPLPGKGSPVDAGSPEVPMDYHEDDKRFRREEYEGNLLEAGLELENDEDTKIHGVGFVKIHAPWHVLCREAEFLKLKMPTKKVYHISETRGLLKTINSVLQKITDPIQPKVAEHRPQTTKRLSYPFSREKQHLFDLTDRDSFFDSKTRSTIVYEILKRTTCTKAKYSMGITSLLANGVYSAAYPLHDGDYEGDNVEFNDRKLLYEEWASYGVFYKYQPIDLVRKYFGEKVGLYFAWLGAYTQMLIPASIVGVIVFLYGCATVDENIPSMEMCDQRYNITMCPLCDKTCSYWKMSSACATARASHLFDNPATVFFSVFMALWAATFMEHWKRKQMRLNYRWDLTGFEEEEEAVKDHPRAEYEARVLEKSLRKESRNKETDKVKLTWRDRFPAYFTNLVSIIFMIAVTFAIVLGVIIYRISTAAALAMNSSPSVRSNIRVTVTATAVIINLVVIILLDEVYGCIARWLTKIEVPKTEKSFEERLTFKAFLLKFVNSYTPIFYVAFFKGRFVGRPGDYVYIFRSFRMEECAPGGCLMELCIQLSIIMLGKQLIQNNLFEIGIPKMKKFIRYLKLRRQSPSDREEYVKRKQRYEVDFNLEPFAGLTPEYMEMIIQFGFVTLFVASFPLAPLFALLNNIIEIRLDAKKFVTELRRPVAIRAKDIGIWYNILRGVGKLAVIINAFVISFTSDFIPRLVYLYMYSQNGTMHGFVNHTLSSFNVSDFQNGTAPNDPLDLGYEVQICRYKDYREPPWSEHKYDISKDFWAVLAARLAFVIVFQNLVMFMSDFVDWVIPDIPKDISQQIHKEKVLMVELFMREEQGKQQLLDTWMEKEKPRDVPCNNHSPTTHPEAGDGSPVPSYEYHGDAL
TMEM16A inh – TMEM16A chloride channel inhibitors, primary screen, cell-based, HTS. Anoctamin-1 (Mus musculus), Q8BHY3. normalized B-score (activity score, 25-100; higher = stronger inhibition) at 10 µM. HEK293 TMEM16A/YFP iodide influx fluorescence, ionomycin. 310,000 compounds, 1.2% hits;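 active = ratio plate-corrected score three or more library SD toward inhibition, starting fluorescence score within five deviations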;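 also: score derived from kinetic fluorescence span divided by baseline fluorescence per well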
Cardiac RTF inh – cardiac RTF calcium sensitivity inhibitors, primary screen, biochemical, IANBD-TnC fluorescence, EC70 calcium. IANBD-labeled cardiac RTF, Ca2+ fluorescence. inhibition, % at 7.15 µM. 340,000 compounds, 0.12% hits;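 active = inhibition above the mean inhibition of all tested compounds plus 3 SD, cut at about 17% in these data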;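 also: assay run at fixed EC70 calcium of 1.6 mM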
cardiac RTF act – cardiac RTF calcium sensitivity activators, primary screen, biochemical, IANBD-TnC fluorescence, EC20 calcium | activation, % at 7.2 µM | 340,000 compounds, 0.24% hits | Troponin I, cardiac muscle (Homo sapiens) + Troponin T, cardiac muscle (Homo sapiens) + … | IANBD-labeled TnC RTF fluorescence at EC20 calcium; 0% EC20 calcium, 100% full calcium | AID 493008, 2010;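 active = activation above the mean over all tested compounds plus 3 SD, cut at about 30% in these data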;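 also: rise in fluorescence read as greater calcium sensitivity of cardiac thin filaments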
CRFBP-R2 agonist – agonists of CRF-BP/CRF-R2 complex, primary screen, cell-based, HEK293, calcium dye fluorescence, uHTS; CRF-binding protein / CRF receptor 2 complex (human); calcium dye fluorescence (FLIPR); percent of saturating CRF peptide response; 350,000 compounds, 0.46% hits; AID 588473, 2011; activation, % at 13.2 µM;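 active = activation of at least 50%, plus an integration ratio under a set limit after plate pattern correction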
Large screens that a line does not name were inactive. Compounds with a hit are over-represented: about 2.4% of the library has one in this group of screens.

Cc1cc(C2C(C#N)=C(N)SC(N)=C2C#N)c(C)s1	cardiac RTF act 41, CRFBP-R2 agonist 104
COc1ccccc1OCC(=O)NCC(c1cccs1)N1CCOCC1 (configuration not stated)	none
C#CCN(CC=C)C(=O)c1ccc2nc(C3CCCCC3)oc2c1	none
O=C(CSc1nnnn1-c1ccc2c(c1)OCO2)NCc1ccccc1	none
COc1cccc(NC(=O)Nc2nnc(CC(=O)NCc3ccccc3)s2)c1	ANO1 activ -4.9
CC(C)(C)c1nc(SCC(=O)Nc2nc3c(s2)CCCC3)c2ccccc2n1	none
CN(Cc1cccnc1)C(=O)CCCc1c[nH]c2ccccc12	none
CCOC(=O)C1=C(SCC(=O)Nc2ccccc2)NC(=O)C(C#N)C12CCCCC2 (configuration not stated)	ANO1 activ -31
Cc1ccc(C(=O)NCc2cccnc2)o1	CRFBP-R2 block 84
O=C(NCCC(=O)N1CCN(c2ccc(F)cc2)CC1)c1ccco1	none (no result: TMEM16A inh)
COc1ccc(N(C(=O)Cc2cccs2)C(C(=O)NC2CCCC2)c2ccncc2)cc1OC (configuration not stated)	none
CC1(C)OC(=O)C(=Cc2ccc(-c3ccc(S(N)(=O)=O)cc3)o2)C(=O)O1	CRFBP-R2 block 81, ANO1 activ -6.2
CCCCCCCCCOC(=O)C[n+]1csc(CCO)c1C	CRFBP-R2 block 111
COc1ccccc1N1CCN(C(=O)C(=O)c2cn(CC(=O)N3CCCC3)c3ccccc23)CC1	CRFBP-R2 block 62
Cc1ccc(N=Nc2ccc(O)c(P(=O)(c3ccccc3)c3ccccc3)c2)cc1	CRFBP-R2 block 108
COc1ccccc1CN1CCNC(=O)C1CC(=O)NCCc1cnccn1 (configuration not stated)	none
COc1ccccc1N=C1NC(=O)/C(=C/c2ccc(N(C)C)cc2)S1	cardiac RTF act 48, CRFBP-R2 agonist 79
Cc1nn(-c2ccc(C(=O)N3CCN(S(=O)(=O)c4ccccc4C(F)(F)F)CC3)cc2)c(C)c1Cl	ANO1 activ -5.8 (no result: TMEM16A inh)
Cc1ccc(OCc2cc(C(=O)N3CCN(CC(=O)NC(C)C)CC3)no2)cn1	CRFBP-R2 block 72
CCCCC(=O)NC(=S)NNC(=O)CCc1ccccc1	CRFBP-R2 agonist 71
COC(=O)Cn1c(=O)c(=O)n(CC(=O)OC)c2ccccc21	none
COc1ccccc1-n1cnnc1SCC(=O)NCc1cccs1	CRFBP-R2 block 82
CCN(C(=O)CSC1=Nc2ccccc2C2CC=NN12)C1CCS(=O)(=O)C1 (configuration not stated)	none
O=C(NC(=S)Nn1cnc2c(cnn2-c2ccccc2)c1=O)c1ccccc1	none
O=S(=O)(Nc1ncnc2sc3c(c12)CCC3)c1ccc(Cl)s1	TMEM16A inh 25
COc1ccc(-n2c(C)nnc2SCC(=O)Nc2ccccc2F)cc1	none
CCC1=NN(C(=O)c2ccc(Cl)cc2)C(O)(c2ccccc2)C1 (configuration not stated)	none
CCOC(=O)C1C(=O)CC(=O)C(C(=O)OCC)C1c1ccc(O)cc1 (configuration not stated)	none (no result: ANO1 activ, TMEM16A inh, Cardiac RTF inh, cardiac RTF act)
COC(=O)c1ccc(Cn2nc([N+](=O)[O-])c(Br)c2C)cc1	none
CC1=C/C(=N\OS(=O)(=O)c2ccccc2)C(C)=CC1=O	ANO1 activ -6.4, TMEM16A inh 100, CRFBP-R2 agonist 69
CSc1ccc(N2C(=O)NC3(CCCCC3)C2=O)cc1	none
O=C(CCl)Nc1ncc(S(=O)(=O)c2ccc([N+](=O)[O-])cc2)s1	none (no result: TMEM16A inh)
CC1=C/C(=N\OS(=O)(=O)c2ccccc2)C(C(C)C)=CC1=O	ANO1 activ -5
OC(CCCN1CCCCC1)(c1ccccc1)c1ccc(C(F)(F)F)cc1 (configuration not stated)	none (no result: TMEM16A inh)
CCn1c(C)c(C(C)=O)c(N2CCN(c3ccccc3)CC2)nc1=S	CRFBP-R2 agonist 60.0
C=CCn1c(N)cc(=O)nc1SC(C)C(=O)Nc1cccc2ccccc12 (configuration not stated)	none
Cc1cc2nc(/C(C#N)=C\c3ccc(-c4ccccc4C(=O)O)o3)[nH]c2cc1C	cardiac RTF act 52.5, CRFBP-R2 agonist 100.1
CC(C)(C)n1nnnc1C(c1ccc(Cl)cc1)N(Cc1cccnc1)Cc1ccco1 (configuration not stated)	CRFBP-R2 block 59
CCOc1cccc(CNCCO)c1OCc1ccc(Cl)cc1Cl	none
O=C(O)CN1C(=O)/C(=C\c2cn(CC(=O)N3CCOCC3)c3ccccc23)SC1=S	cardiac RTF act 134, CRFBP-R2 agonist 69
COc1ccc(C(=O)ON=C2CCN(c3ccc([N+](=O)[O-])cc3)CC2)cc1	none
COc1ccc(Nc2nnc(-c3ccc(C(N)=O)cc3)c3ccccc23)cc1	none
COC(=O)c1scc(C)c1NC(=O)Nc1ccccc1	TMEM16A inh 25
Cc1cccc(C)c1NC(=O)CN(C)CC(=O)c1c(N)n(Cc2ccccc2)c(=O)n(C)c1=O	none (no result: TMEM16A inh)
O=C(Nc1ccc(Br)cc1)c1cccc(S(=O)(=O)Nc2ccccn2)c1	none
CC(=O)c1cccc(Nc2cc(C)nc3ccccc23)c1	none
COCCN1C(=O)/C(=C/c2ccc(N3CCCC3)cc2C)SC1=S	cardiac RTF act 69, CRFBP-R2 agonist 182
CC(C)NC(=O)/C(C#N)=C/c1ccc(N(C)C)o1	cardiac RTF act 73
COC(=O)c1sccc1NS(=O)(=O)c1ccccc1	CRFBP-R2 block 118.1
COc1cc2ccccc2cc1C(=O)N(CCN(C)C)c1nc2c(OC)ccc(OC)c2s1	CRFBP-R2 block 72.2
CC(C)C[C@H](NC(=O)c1nc[nH]c1C(=O)N[C@@H](CCCCNC(=O)OC(C)(C)C)C(=O)OC(C)(C)C)C(=O)OC(C)(C)C	ANO1 activ -5.04
CN1C(=O)/C(=C/c2cn(CC(=O)N3CCCCC3)c3ccccc23)NC1=S	ANO1 activ -6.2
CNc1nc2cc([N+](=O)[O-])c([N+](=O)[O-])cc2nc1NC	CRFBP-R2 block 66, CRFBP-R2 agonist 65
COC(=O)c1scc2c(=O)cc(C(F)(F)F)[nH]c12	CRFBP-R2 agonist 63

Screens as filed in PubChem.
